The values that follow come from PubChem BioAssay (NCATS).

Values joined by “and” are separate entries in the source; they are usually repeats but may differ in a detail not shown here. Identical values can stand only once. Results filed as inconclusive are left out. Active and inactive are the calls of the source. The call rests on the fitted dose curve; in most records, active means well fitted curve in the direction sought with a large enough effect; inconclusive means small, poorly fitted or top-dose-only effect, or another doubt; inactive means no such curve, though single readings can be large; an effect the other way counts as inactive or inconclusive.
On the % scale 0 is the no-effect control and ±100 the full control effect.

One experiment in a line: qHTS Assay for Identifying Gametocytocidal Compounds (AID 743244).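 Further: actives lower the fluorescent signal which means gametocytes are killed.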 The settings on record: P. falciparum 3D7 stage III-V gametocytes, alamarBlue, 72 h; max response: stronger effect = lower value. The method, boiled down: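 Stage III-V P. falciparum 3D7 gametocytes, 20,000 per well, were exposed to compounds for 72 h at 37C, 5% CO2. AlamarBlue was then added for 24 h and viability was read as fluorescence at Ex 525/Em 598 nm.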
(In general: In qHTS, concentration-response curves come from the screen itself.)
Turning to `CN1CC[C@]23c4c5ccc(O)c4O[C@H]2[C@@H](O)CC[C@H]3[C@H]1C5`, the max response was 10.1% (inactive). As for `c1ccc(CN2CCNCC2)cc1`, the max response was 8.43% (inactive). As to `O=C(Nc1ccc(Br)cc1)c1cc(Br)cc(Br)c1O`, the max response was 3.6% (inactive). The same measure, in the same setting: in the case of `COc1cccc([C@@]2(O)CCCC[C@@H]2CN(C)C)c1` it was 5.95% (inactive); in that of `COc1ccc2c3c1O[C@H]1[C@H](O)CC[C@H]4[C@@H](C2)N(C)CC[C@@]341`, -0.489% (inactive). Still for that read-out and setting: the same measure for `C[N+]1(CCF)[C@@H]2CC[C@H]1CC(OC(=O)C(O)(c1ccccc1)c1ccccc1)C2` (stereo partly specified): 7.34% (inactive); for `CCCCCCCCCC(=O)O[C@H]1CC[C@H]2[C@@H]3CCC4=CC(=O)CC[C@@H]4[C@H]3CC[C@]12C`: 5.38% (inactive). On the same count and under the same terms, in the case of `CCOP(=S)(OCC)Oc1ccc2c(C)c(Cl)c(=O)oc2c1` it was -0.845% (inactive); in that of `COc1cc(CCN)cc(OC)c1OC`, 17.2% (inactive); in that of `CC1(C)C(C=C(Cl)Cl)C1C(=O)OC(C#N)c1cccc(Oc2ccccc2)c1` (stereo unspecified), -13.8% (inactive). For the compound `O=C(CCCN1CCC2(CC1)C(=O)NCN2c1ccccc1)c1ccc(F)cc1`, the max response is -9.38% (inactive) and 8.83% (inactive). In the case of `C[C@]12CCC(=O)C=C1CC[C@@H]1[C@@H]2CC[C@@]2(C)[C@H]1CC[C@]2(C)O`, the max response was -12% (inactive) and -18.1% (inactive).

Turning to `COP(=S)(OC)Oc1cc(Cl)c(Cl)cc1Cl`, the max response was -2.95% (inactive) and 7.49% (inactive). On the same count and under the same terms, the same measure for `O=c1[nH]cnc2[nH]ncc12`: -1.56% (inactive); for `CCN(CCO)CCn1c(Cc2ccccc2)nc2c1c(=O)n(C)c(=O)n2C`: 2.54% (inactive); for `CC(C)c1cccc(C(C)C)c1O`: -8.91% (inactive) and 15.4% (inactive).

The nature of another experiment: qHTS assay for cell viability of HEK293 cells (AID 743288). Further: nearly all actives have a fitted effect of over 50% in size. The note with it: ATP luminescence (CellTiter-Glo), 18 h, stronger effect = lower value. In a few lines:
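Viable-cell counts were inferred from luciferase-based ATP content in HEK293 cells seeded at 2,000/well, pre-incubated ≥5 h, then dosed with DMSO-solubilised compounds for 18 h at 37 C.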
For the compound `CCOP(=S)(OCC)Oc1ccc2c(C)c(Cl)c(=O)oc2c1`, the max response was -5.48% (inactive). Consider `CC1(C)C(C=C(Cl)Cl)C1C(=O)OC(C#N)c1cccc(Oc2ccccc2)c1` (stereo unspecified), for which the max response is -3.3% (inactive). The same measure, in the same setting: the same measure for `C[C@]12CCC(=O)C=C1CC[C@@H]1[C@@H]2CC[C@@]2(C)[C@H]1CC[C@]2(C)O`: -18% (inactive).

Take `COP(=S)(OC)Oc1cc(Cl)c(Cl)cc1Cl`: the max response is -11.5% (inactive).

Regarding `CC(C)c1cccc(C(C)C)c1O`, the max response is -1.26% (inactive).
